# Results with a measured potency or affinity are listed apart.
# Tested on: Klebsiella pneumoniae
# Details: Concentration 20 uM; ASSAY_TEST Inhibition of Bacterial Growth; detection method Absorption (OD600); MEDIA CAMHB; plate type 384well; NBS; CORNING #3640; time 18 hr
row,Compound,Inhibition [%]
1,CN/C(=N\CCSCc1nc[nH]c1C)NC#N [CIMETIDINE],3.14
2,CN1CCN(C2=Nc3cc(Cl)ccc3Nc3ccccc32)CC1 [CLOZAPINE],8.37
3,O=C(O)CCCc1ccc(N(CCCl)CCCl)cc1 [CHLORAMBUCIL],9.18
4,C[C@]12CCC(=O)C[C@@H]1CC[C@@H]1[C@@H]2CC[C@@]2(C)[C@H]1CC[C@]2(C)O [MESTANOLONE],3.85
5,CCOC(=O)C1(c2ccccc2)CCN(CCC(C#N)(c2ccccc2)c2ccccc2)CC1.Cl [DIPHENOXYLATE HYDROCHLORIDE],2.24
6,NC(=O)OCCCc1ccccc1 [PHENPROBAMATE],12.49
7,CC(=O)CC(c1ccccc1)c1c([O-])c2ccccc2oc1=O.[Na+] (stereo not drawn) [WARFARIN SODIUM],4.09
8,Cc1nnc2n1-c1ccc(Cl)cc1C(c1ccccc1)=NC2 [ALPRAZOLAM],8.67
9,C[N+]1(C)CCC(OC(=O)C(O)(c2ccccc2)C2CCCC2)C1.[Br-] (stereo not drawn) [GLYCOPYRRONIUM BROMIDE],13.34
10,C[C@]12CC[C@H]3[C@@H](CCC4=CC(=O)CC[C@@]43C)[C@@H]1CC[C@@H]2O [TESTOSTERONE],3.5
11,CCOC(=O)c1cncn1[C@H](C)c1ccccc1 [ETOMIDATE],12.64
12,Nc1nc(F)nc2c1ncn2[C@@H]1O[C@H](CO)[C@@H](O)[C@@H]1O [FLUDARABINE],6.42
13,C[C@]12CCC(=O)C=C1CC[C@@H]1[C@@H]2CC[C@@]2(C)[C@H]1CC[C@]2(C)O [METHYLTESTOSTERONE],12.33

# From ChEMBL document CHEMBL4513141, “CO-ADD screening of NIH (USA) - Clinical Collection” (2021)
